Rows were chosen to be rich in hits. Some 4% of all compounds tested hit in one or more screens of this group.
GALC G270D up = raises human GALC G270D mutant activity in cells. P54803. 145M-Twi-hGALC-G270D cells (Twitcher mouse brain line with human GALC G270D), HMU-beta-Gal fluorescence, 48 h. Potency, µM (top dose mostly 57.5 µM), hits mostly activators. hit rate 0.1% among 45,000; note: potency is the fitted concentration of half-maximal effect; 0% is about no effect; nearly all actives have a fitted effect of over 65% in size
Target sequence (P54803 whole entry G286D): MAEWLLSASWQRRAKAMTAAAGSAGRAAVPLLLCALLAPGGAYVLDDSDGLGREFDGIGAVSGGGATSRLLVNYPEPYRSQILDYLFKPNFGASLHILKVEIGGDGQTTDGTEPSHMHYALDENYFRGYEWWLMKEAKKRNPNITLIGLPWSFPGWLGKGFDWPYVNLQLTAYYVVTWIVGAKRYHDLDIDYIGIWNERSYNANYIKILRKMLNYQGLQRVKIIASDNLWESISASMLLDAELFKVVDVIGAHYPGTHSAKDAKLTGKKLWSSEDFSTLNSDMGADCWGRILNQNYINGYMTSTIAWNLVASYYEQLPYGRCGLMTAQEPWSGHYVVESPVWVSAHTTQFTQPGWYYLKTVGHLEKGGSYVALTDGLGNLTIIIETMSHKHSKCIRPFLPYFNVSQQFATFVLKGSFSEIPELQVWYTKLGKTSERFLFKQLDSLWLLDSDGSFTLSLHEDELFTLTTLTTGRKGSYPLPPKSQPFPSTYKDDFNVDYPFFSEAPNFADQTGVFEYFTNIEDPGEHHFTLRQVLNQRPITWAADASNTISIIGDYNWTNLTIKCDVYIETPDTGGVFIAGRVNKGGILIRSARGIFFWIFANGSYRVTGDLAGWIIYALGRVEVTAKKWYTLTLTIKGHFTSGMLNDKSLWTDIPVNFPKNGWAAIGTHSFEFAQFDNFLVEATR
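Fluorescence readout: HMU-β-gal cleavage by mutant GALC (0.1 mM final, citrate/phosphate pH 5.2 with 1 mg/mL taurocholate), stopped with carbonate/bicarbonate plus Triton X-100. Cells: murine Twitcher 145M-Twi expressing human G270D GALC; qHTS for activators.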
GPR32 ag = GPR32 (DRV1) agonism, beta-arrestin recruitment | O75388 | CHO-K1 GPR32 beta-arrestin PathHunter luminescence, 90 min; zero percent set by DMSO-only wells | activation, % at 76.9 µM | hit rate 2.5% among 48,000 | AID 1346428;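 active = activation of at least 60% and not above a set upper limit, about 1 call in 100 departs from these limits; inconclusive = activation of 40% to 60%, or above that upper limit; inactive = activation under 40%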; note: 0% is about no effect
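Cells are plated overnight, treated with compounds in DMSO for 90 minutes at 37 °C, and developed with PathHunter detection reagent for 1 hour before luminescence is read; signal reflects beta-arrestin binding to GPR32 in engineered CHO-K1 cells.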
NTMT1 inh = inhibitors of human N-terminal methyltransferase NTMT1; Q9BV86; NTMT1 MTase-Glo SAH luminescence, purified enzyme; Potency, µM (series often up to 114 µM), for the others: at the highest dose activity change, negative = inhibition, most hits filed as inhibitors; hit rate 2.5% among 59,000; AID 1645870;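 note: potency is the fitted concentration of half-maximal effect; plate controls were DMSO vehicle for no effect and no enzyme for full effect; nearly all actives have a fitted effect of over 65% in size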
p53null 39C tox = kills p53 null cells at the nonpermissive temperature; Potency, µM (top dose mostly 46.1 µM), inactives show at the highest dose activity, negative = cell killing, actives largely listed as cytotoxic; hit rate 0.97% among 55,000; H1299 p53-null (neo) cells, 39C, ATPlite viability, 24 h; AID 904;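 note: potency is the fitted concentration of half-maximal effect; 0% = DMSO only and -100% = full killing by 100 µM tamoxifen; nearly all actives have a fitted effect of over 50% in size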
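Concentration-response (up to 46 uM) was run for 24 h at the nonpermissive 39C on H1299-p53A138V or H1299-neo cells. ATP content was measured with ATPlite luminescence. AC50 values were Hill-modeled after normalizing between DMSO and 100 uM tamoxifen killing.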
p53null 32C tox = selectivity test: cytotoxicity in p53 null cells, permissive temperature | H1299-neo p53 null cells, ATP luminescence, 24 h, 32C | Potency, µM (doses to about 46.1 µM), for the others: at the highest dose activity change, negative = cytotoxicity, hits mostly cytotoxic | hit rate 0.62% among 55,000 | AID 903;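 note: potency is the fitted concentration of half-maximal effect; 0% = DMSO only and -100% = full killing by 100 µM tamoxifen; nearly all actives have a fitted effect of over 55% in size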
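We seeded p53-null H1299-neo cells, incubated them overnight at 37C, and added compounds across a range up to 46 uM. After 24 hours at 32C, ATP reagent was applied for 20 min at room temperature and luminescence recorded.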
SKOV3 invasion = inhibitors of ovarian cancer cell adhesion and invasion in omental model; AID 1963576; Potency, µM (highest dose often 45.8 µM), for the others: at the top dose activity change, negative = inhibition, most hits filed as inhibitors; hit rate 0.1% among 46,000; SKOV3ip1-GFP adhesion/invasion on 3D omental model, fluorescence;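 note: potency is the fitted concentration of half-maximal effect; plate controls were DMSO wells for no effect and tomatine positive control wells for full effect; nearly all actives have a fitted effect of over 65% in size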
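Primary human omental fibroblast/mesothelial 3D culture pre-formed 48 h. SKOV3ip1-GFP cells added with compounds (0.36-46 umol/L), incubated 2 h RT/16 h 37 C, fixed; GFP cells quantified at 488/509 nm.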
Active calls of the source: *; [ ] = dose if it differs, or a comment. Unless noted, calls come from the whole dose curve; as a rule, active = well fitted curve in the direction sought with a large enough effect; inconclusive = small, poorly fitted or top-dose-only effect, or another doubt; inactive = no such curve, though single readings can be large; an effect the other way counts as inactive or inconclusive.

C=C1C(OC2OC(CO)C(O)C(O)C2O)CC2C(C)(C)C(O)CCC2(C)C1CC/C(C)=C\COC(=O)CC(=O)O (stereo unspecified) was read as NTMT1 inh -3.5%[12.6 µM].
For CC(C)CCC[C@@H](C)[C@H]1CC[C@H]2[C@@H]3CC=C4C[C@@H](OC(=O)NCCN(C)C)CC[C@]4(C)[C@H]3CC[C@]12C the results were NTMT1 inh 22.4µM*.
Screening CC(C)NC(=O)c1cc2c(s1)CCCC2 returned p53null 39C tox 10µM* and p53null 32C tox inconclusive.
CCc1ccc(NC(=O)C2CCC(CNS(=O)(=O)c3ccc4c(c3)CC(C)N4C(C)=O)CC2)cc1 (stereo unspecified) was read as GALC G270D up inactive, GPR32 ag 19.3, NTMT1 inh -6.6%, p53null 39C tox -9.9%, p53null 32C tox -0.6% and SKOV3 invasion 4.5%.
For C=CCC1=C[C@]2(OC)[C@H](C)[C@@H](c3ccc(OC)c(OC)c3)O[C@]2(OC)CC1=O the results were NTMT1 inh 19.4%[29.8 µM].
`COc1c(Cl)cc(C(=O)Nc2cccc(-c3nc4ccccc4[nH]3)c2)cc1Cl` gave GALC G270D up inactive, GPR32 ag 106.0*, NTMT1 inh -1.6%, p53null 39C tox inconclusive, p53null 32C tox inconclusive and SKOV3 invasion inconclusive.
For COc1ccccc1NC(=O)c1c(NC(=O)c2cccs2)sc2c1CCC(C(C)(C)C)C2 (stereo unspecified) the results were GALC G270D up inactive, GPR32 ag -1.2, NTMT1 inh 21.5%, p53null 39C tox -1.2%, p53null 32C tox -7.9% and SKOV3 invasion 11.3%.
CCOc1ccc(NC(=O)Cn2c(=O)n(-c3ccccc3)c(=O)c3ccc(C(=O)NCc4ccc5c(c4)OCO5)cc32)cc1 was read as GALC G270D up inactive, GPR32 ag -11.5, NTMT1 inh 0.0%, p53null 39C tox 15.8µM*, p53null 32C tox -10.5% and SKOV3 invasion 24.0%.
`CC(C)(C)c1ccc(S(=O)(=O)c2cnc(SCC(=O)Nc3ccc(F)c(Cl)c3)[nH]c2=O)cc1` gave GALC G270D up inactive, GPR32 ag -13.2, NTMT1 inh 25.1µM*, p53null 39C tox inconclusive, p53null 32C tox 1.3% and SKOV3 invasion -7.8%.
CC(C)(C)C(=O)Nc1ccc(-c2nc3ccccc3s2)cc1 was read as GALC G270D up inactive, GPR32 ag -3.1, NTMT1 inh inconclusive, p53null 39C tox 0.631µM*, p53null 32C tox 0.501µM* and SKOV3 invasion inconclusive.
For Cc1ccc2c(CNCc3ccc(C)o3)c(C(=O)O)n(Cc3ccc(F)cc3)c2c1 the results were GALC G270D up inactive, GPR32 ag inconclusive, NTMT1 inh -2.6%, p53null 39C tox inconclusive, p53null 32C tox 0.8% and SKOV3 invasion -7.7%.
`Cc1cc(C)c(S(=O)(=O)NCCc2csc3nc(-c4ccc(Cl)cc4)nn23)c(C)c1` gave GALC G270D up inactive, GPR32 ag -7.5, NTMT1 inh -1.6%, p53null 39C tox 20µM*, p53null 32C tox 46.0% and SKOV3 invasion inactive.
`Cc1cn([C@H]2C[C@H](O)[C@@H](CO)O2)c(=O)nc1N` gave NTMT1 inh 16.1%.
`CC(=O)O[C@@H]1[C@H](O[C@@H]2O[C@H](CO)[C@@H](O)[C@H](O)[C@H]2O)[C@@H](O[C@@H]2O[C@@H](C)[C@H](O)[C@@H](O[C@@H]3O[C@H](CO)[C@@H](O)[C@H](O)[C@H]3O)[C@H]2O)[C@H](OC(=O)C23CCC4(C)C(=CCC5C6(C)CC(O)C(O[C@@H]7O[C@H](C(=O)O)[C@@H](O)[C@H](O)[C@H]7O)C(C)(C(=O)O)C6CCC54C)C2CC(C)(C)CC3O)O[C@@H]1C` (stereo partly specified) gave NTMT1 inh 6.7%[6.45 µM].
